Assay outcomes from PubChem BioAssay.
The list is not random: actives were taken first. Their share in the collection is about 3.8%.
FAS TE block = inhibitors of human fatty acid synthase thioesterase domain. P49327. recombinant FAS-TE, OMFH fluorogenic substrate, fluorescence endpoint. inhibition, % at 15 µM. 0.67% of 360,000 active;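 active = compounds whose normalised, plate-corrected inhibition of enzyme fluorescence in the single-dose primary screen is 50% or more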
Target sequence (P49327 whole entry, looked up, the tested form may be a part): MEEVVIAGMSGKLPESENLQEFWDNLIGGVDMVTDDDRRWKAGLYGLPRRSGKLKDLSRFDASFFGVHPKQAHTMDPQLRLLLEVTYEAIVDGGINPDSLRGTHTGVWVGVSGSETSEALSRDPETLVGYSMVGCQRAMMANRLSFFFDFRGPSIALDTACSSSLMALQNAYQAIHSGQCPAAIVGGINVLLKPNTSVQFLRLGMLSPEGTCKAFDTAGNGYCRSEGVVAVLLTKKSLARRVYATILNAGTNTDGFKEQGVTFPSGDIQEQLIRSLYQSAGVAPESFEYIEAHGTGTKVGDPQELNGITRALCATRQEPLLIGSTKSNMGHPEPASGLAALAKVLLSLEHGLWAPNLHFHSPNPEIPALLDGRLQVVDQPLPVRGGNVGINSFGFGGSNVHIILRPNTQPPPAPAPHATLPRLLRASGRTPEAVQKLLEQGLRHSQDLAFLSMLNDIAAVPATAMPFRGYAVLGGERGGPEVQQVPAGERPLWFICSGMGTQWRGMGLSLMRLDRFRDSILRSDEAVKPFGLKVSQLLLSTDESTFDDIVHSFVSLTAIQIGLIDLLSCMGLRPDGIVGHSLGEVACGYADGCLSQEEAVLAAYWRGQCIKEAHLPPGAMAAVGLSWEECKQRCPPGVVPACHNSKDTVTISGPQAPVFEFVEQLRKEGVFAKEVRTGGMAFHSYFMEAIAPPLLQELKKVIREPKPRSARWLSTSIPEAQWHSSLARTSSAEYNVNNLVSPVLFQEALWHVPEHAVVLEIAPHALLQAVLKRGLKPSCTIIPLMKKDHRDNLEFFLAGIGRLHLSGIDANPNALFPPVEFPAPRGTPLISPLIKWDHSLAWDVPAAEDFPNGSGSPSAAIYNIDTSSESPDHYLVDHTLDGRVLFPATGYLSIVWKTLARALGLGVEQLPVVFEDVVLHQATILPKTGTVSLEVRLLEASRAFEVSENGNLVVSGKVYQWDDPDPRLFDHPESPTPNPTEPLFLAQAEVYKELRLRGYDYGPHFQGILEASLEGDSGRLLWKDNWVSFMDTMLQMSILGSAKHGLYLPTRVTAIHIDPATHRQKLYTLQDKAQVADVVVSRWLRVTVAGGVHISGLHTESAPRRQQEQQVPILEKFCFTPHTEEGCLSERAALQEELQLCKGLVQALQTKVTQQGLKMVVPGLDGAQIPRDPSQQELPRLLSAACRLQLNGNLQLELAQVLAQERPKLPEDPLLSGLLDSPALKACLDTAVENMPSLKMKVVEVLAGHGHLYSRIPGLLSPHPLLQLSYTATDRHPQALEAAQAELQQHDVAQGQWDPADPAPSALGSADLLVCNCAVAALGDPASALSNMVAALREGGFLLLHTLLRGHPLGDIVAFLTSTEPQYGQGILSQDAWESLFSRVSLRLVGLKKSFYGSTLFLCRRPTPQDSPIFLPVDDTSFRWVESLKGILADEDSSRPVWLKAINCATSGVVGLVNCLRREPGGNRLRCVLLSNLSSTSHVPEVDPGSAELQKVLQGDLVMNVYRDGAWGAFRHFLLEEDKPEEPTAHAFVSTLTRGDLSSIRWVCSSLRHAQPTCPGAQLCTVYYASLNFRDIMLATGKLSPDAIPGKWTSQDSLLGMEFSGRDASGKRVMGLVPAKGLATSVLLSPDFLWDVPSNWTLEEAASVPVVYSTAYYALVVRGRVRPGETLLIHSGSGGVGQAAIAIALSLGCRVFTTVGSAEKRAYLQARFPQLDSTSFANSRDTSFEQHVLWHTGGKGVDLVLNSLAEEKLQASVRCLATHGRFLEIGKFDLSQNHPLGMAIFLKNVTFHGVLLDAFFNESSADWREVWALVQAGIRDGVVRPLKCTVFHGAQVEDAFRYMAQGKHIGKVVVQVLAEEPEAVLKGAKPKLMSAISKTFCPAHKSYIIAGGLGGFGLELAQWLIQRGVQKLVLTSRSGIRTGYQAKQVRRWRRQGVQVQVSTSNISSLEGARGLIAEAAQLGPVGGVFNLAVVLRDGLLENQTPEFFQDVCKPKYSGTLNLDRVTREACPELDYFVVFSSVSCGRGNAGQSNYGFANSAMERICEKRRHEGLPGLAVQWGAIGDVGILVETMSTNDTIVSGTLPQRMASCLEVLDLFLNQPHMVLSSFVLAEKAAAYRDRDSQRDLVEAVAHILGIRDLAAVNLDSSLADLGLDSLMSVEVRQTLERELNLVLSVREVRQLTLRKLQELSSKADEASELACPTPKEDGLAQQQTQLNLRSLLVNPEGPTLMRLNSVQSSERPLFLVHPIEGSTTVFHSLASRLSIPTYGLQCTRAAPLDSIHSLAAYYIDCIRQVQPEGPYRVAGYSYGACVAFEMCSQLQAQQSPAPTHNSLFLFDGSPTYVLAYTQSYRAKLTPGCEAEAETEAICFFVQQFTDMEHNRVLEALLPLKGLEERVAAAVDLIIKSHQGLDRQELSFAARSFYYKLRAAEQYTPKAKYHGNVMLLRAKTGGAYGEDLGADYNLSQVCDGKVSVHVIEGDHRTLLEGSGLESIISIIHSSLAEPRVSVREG
H9c2 protect = protects H9c2 cardiomyocytes from peroxide injury; protection from H2O2 cell death, % at 20 µM; H2O2 injury protection, ATPLite, 2 h; AID 588492; 0.63% of 360,000 active;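 active = compounds giving at least 50% protection of heart cells from peroxide-induced death in the single-dose screen, raw or plate-pattern-corrected value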
SUMO Mot1 rescue = blocks SUMOylation pathway, rescuing yeast Mot1-301 growth; S. cerevisiae Mot1-301 growth rescue, ATP luminescence, 38.5C; percent above DMSO median, 100 means doubled; growth rescue, % at 18.8 µM; 1% of 320,000 active; AID 2716;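 active = every valid replicate shows activation above 250% relative to neutral control wells; inactive = the rest, any valid replicate at or below 250%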
aDG glyco act = alpha-DG glycosylation activation | Pro5-aDG cells, alpha-DG glycosylation AlphaScreen (IIH6); 0% Pro5, 100% B10-LARGE cell signal | activation, % at 10 µM | 0.22% of 360,000 active | AID 624168;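 active = activation of at least 8% versus controls, or a plate z-score of at least 8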;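 also: Pro5 are CHO cells carrying HIG-tagged alpha-DG that lacks glycosylation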
MPTP block = inhibitors of mitochondrial permeability transition pore. 1.4% of 360,000 active. inhibition, % at 10 µM. isolated mouse mitochondria, Ca2+ swelling absorbance, 30 min;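 active = inhibition of 50% or more, scaled per plate between neutral and stimulator controls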
CR mimetic SO = caloric restriction mimetics inhibiting age-related superoxide in yeast; S. cerevisiae aged cells, superoxide DHE fluorescence; stronger effect = lower value; superoxide response (% of plate mean), % at 10 µM; 0.18% of 330,000 active;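 active = superoxide response under a set limit, about three screen SD below normal, cut at about 65% in these data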;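 also: yeast aged for seven days with compound at 30 °C before DHE staining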
Numbers stand for hits; i = inactive; nt = no result shown; ! = not active in a repeat.

SMILES	FAS TE block	H9c2 protect	SUMO Mot1 rescue	aDG glyco act	MPTP block	CR mimetic SO
COc1ccc(-n2nnnc2S(=O)(=O)CC(=O)N2CCCCC2)cc1	i	i	486	i	i	i
CN(c1ccccc1)S(=O)(=O)c1ccc(C(=O)NNC(=O)c2ccccc2)cc1	i	i	nt	i	i	i
COc1ccc(C(=O)COc2ccccc2C(N)=O)cc1	i	69	i	i	i	i
N#C/C(=C\c1cccnc1)C(=O)Nc1ccccc1	i	i	i	i	i	i
CCc1ccc(NC(=O)[C@H](C)NC(=O)C2CCN(C(=O)[C@@H](NC(=O)OC(C)(C)C)C(C)C)CC2)cc1	i	i	i	i	i	i
C[C@H](CO)N1C[C@H](C)[C@@H](CN(C)C(=O)Nc2ccc(C(F)(F)F)cc2)Oc2c(NC(=O)Nc3ccccc3)cccc2C1=O	64.5	i	i	i	i	i
Nc1ccc(NC(=O)NC2CCCCC2)cc1	i	i	i	i	i	i
Cc1nc2ccc(NS(=O)(=O)c3ccc(F)c(F)c3)cc2s1	i	i	i	i	i	i
Cc1cccc2[nH]c(CCNC(=O)C3CCC(=O)N(CCc4cccc(F)c4)C3)nc12 (configuration not stated)	i	i	i	i	i	i
COc1ccc2c(c1OC)C(=O)OC2C1c2c(cc3c(c2OC)OCO3)CCN1C (configuration not stated)	i	i	483.9!	i	i	i
CCCCCCSc1ccc([C@@H]2[C@H]3C(=O)N(CC)C(=O)[C@H]3[C@]3(C(=O)OC)CCCN23)cc1	i	i	i	i	i	i
COc1ccc(NC(=O)c2ccccc2NS(=O)(=O)c2ccc(C)cc2)c([N+](=O)[O-])c1	i	i	822.8	i	i	i
CC1(C)CC(=O)C=C(c2cccc(Cl)c2O)C1	i	i	i	i	i	i
CC(=O)Nc1nc(-c2ccc([N+](=O)[O-])cc2)cs1	i	i	i	i	i	i
COc1ccc(N2CCN(C(=O)CSc3nnnn3C3CC3)CC2)cc1	i	i	i	i	i	i
CCc1cc(C(=O)NCC2CCCO2)sc1C (configuration not stated)	i	i	i	i	i	i
CC1CN(S(=O)(=O)c2cccc(C(=O)N3CCC(C(N)=O)CC3)c2)CC(C)O1 (configuration not stated)	i	i	i	i	i	i
Nc1ccc2ccccc2c1[N+](=O)[O-]	i	i	nt	i	i	nt
C=CCC[C@H](Cc1ccc(F)cc1)C(=O)OC[C@@H](Cc1c[nH]c2ccccc12)NC(=O)[C@@H](CC=C)CC(=O)NCCO	i	68	i	i	i	i
CCc1cc(Cn2nc(-c3ccccc3)cc2C(=O)O)on1	i	i	i	i	i	i
COc1cccc(/C=N/NC(=O)CNC(=O)/C=C\c2ccccc2)c1O	i	52	i	i	i	i
COc1cc2nc(C3CCC3)nc(N3CCN(c4ccccn4)CC3)c2cc1OC	i	60	i	i	i	i
COc1ccc(CCNC(=O)c2cc(-c3ccncc3)nc3ccc(S(=O)(=O)N4CCOCC4)cc23)cc1OC	i	i	i	i	i	i
CN1/C(=C\C(=O)COC(=O)c2ccco2)C(C)(C)c2ccccc21	i	i	i	i	i	i
CC(C)c1nc(-c2ccc([N+](=O)[O-])cc2)cs1	i	i	i	i	i	i
SMILES	FAS TE block	H9c2 protect	SUMO Mot1 rescue	aDG glyco act	MPTP block	CR mimetic SO
O=C(COC(=O)Cc1n[nH]c(=O)c2ccccc12)Nc1ccc(Cl)cn1	i	87.7	i	i	i	i
COc1ccc2sc(N(CCCN(C)C)C(=O)c3ccc(S(=O)(=O)N4CCCC4)cc3)nc2c1	i	i	i	i	i	i
O=C(c1csc2c1CCCC2)n1cccn1	i	i	i	i	i	60
O=C(O)c1cnn(-c2ccccc2)c1-c1ccncc1	i	i	322	i	i	i
CC(OC(=O)Cc1n[nH]c(=O)c2ccccc12)C(=O)Nc1ccc(Cl)cn1 (configuration not stated)	i	58.1	i	i	i	i
Cc1ccc(-c2cc(C(=O)N/N=C/c3c(C)nn(-c4ccccc4)c3C)n[nH]2)s1	i	72.5	nt	i	i	nt
Cc1ccc(-c2c(C(=O)O)c(C(=O)O)c3n2CCC3)cc1	i	i	i	i	i	i
CCN(CC1CCCO1)C(=O)CCc1nnc(CCc2ccc(OC)cc2)o1 (configuration not stated)	i	i	i	i	i	i
C=CCOC(=O)COc1ccc2c3c(c(=O)oc2c1)CCCC3	i	87.3	nt	i	i	nt
CC1(c2ccccc2)NC(=O)N(CC(=O)Nc2cccc(/C=C/c3ccccn3)c2)C1=O (configuration not stated)	i	68	i	i	i	i
COc1ccc(NC2CCCN(C(=O)CCc3ccccc3F)C2)cc1 (configuration not stated)	i	i	i	i	i	i
CN(Cc1ccc(OC(F)F)cc1)C(=O)/C=C/c1ccc(S(=O)(=O)N2CCOCC2)cc1	i	i	i	i	i	i
Cc1cc(/C=C(\C#N)C(=O)Nc2ccccc2)c(C)n1-c1ccc(C(=O)O)cc1	i	i	i	i	i	i
Cn1c(=N)n(CC(=O)c2ccc(Cl)c(Cl)c2)c2ccccc21	i	i	i	7.4	i	i
O=C(NC1CCCCC1)C(c1ccc2ncccc2c1)N(Cc1ccccc1)C(=O)c1ccc2c(c1)OCCO2 (configuration not stated)	i	53	i	i	i	i
O=C(OCc1nnc(-c2ccccc2)o1)c1ccc([N+](=O)[O-])s1	i	52	i	i	i	i
COC(=O)c1cc2c(-c3ccccc3)cc3ccccn3c-2c1C(=O)OC	i	61	nt	i	i	i
Cc1ccc(C(=O)N2CCCCC2)cc1S(=O)(=O)N1CCCC1	i	i	i	i	i	i
c1ccc2c(c1)nc(Nc1ccc3c(c1)OCO3)c1nnnn12	i	55.5	i	i	i	i
O=c1oc2ccccc2c2nccnc12	i	i	324	i	i	i
O=[N+]([O-])c1ccc(Nc2ccc(F)cc2)nc1	i	i	i	i	i	i
COc1cc2sc(-c3ccc(S(C)(=O)=O)cc3)c(C#CCO)c2cc1OC	i	53	i	i	i	i
O=C(/C=C/[C@H]1O[C@@H](n2ccc(=O)[nH]c2=O)[C@H](O)[C@@H]1O)NCCCc1ccccc1	i	i	nt	i	i	nt
COc1ccc(-c2cn(CCC(=O)NCc3ccc(C)cc3)c(-c3ccncc3)n2)cc1	i	i	i	i	i	i
COc1ccc(C(=O)Nc2nc(-c3ccccn3)cs2)cc1S(=O)(=O)N1CCOCC1	i	54.4	i	i	i	i
COc1cccc(-c2nnc(N(C)C(=O)C3CCOC3)s2)c1 (configuration not stated)	i	i	344.3	i	i	i
N=c1n(CC(=O)c2ccc(Br)cc2)c2ccccc2n1Cc1ccccc1	i	i	i	9.1	i	i
